“And” between values parts separate entries of the source, which are not always exact repeats. Equal entries are not always repeated. Records with an inconclusive call do not appear. More than one record can exist for a structure, and the calls need not agree. The source made the active and inactive calls. The calls were made as follows: active = hit-call score of the fitted dose curve at least 0.9, where 1 is the maximum; inconclusive = response in the unintended direction; inactive = score below 0.9.
Key:
[1] = biological target: Cellular tumor antigen p53 (Homo sapiens) (UniProt P04637); assay: TOX21_p53_BLA_p2_ratio: Tox21 HCT-116 p53 Agonism Beta-lactamase Assay, Ratio, Phase 2 (AID 2283592)
Procedure, shortened: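 Human colon HCT116 cells with an inducible p53 beta-lactamase reporter are exposed to test chemicals for 16 h at 37C. Reporter induction is read as the 460/530 nm emission ratio after CCF4-AM loading, normalized to DMSO.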

[2] = TOX21_p53_BLA_p3_viability: Viability Assessment in the Tox21 HCT-116 p53 Agonism Beta-lactamase Assay, Phase 3 (AID 2283593);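 also: cells exposed to compound for 16 h before reading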
Procedure, shortened: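 Cellular ATP was quantified by CellTiter-Glo luminescence, read after 30 min at room temperature. Beforehand, HCT116 cells (4000/well) received compound 5 h post-seeding, 217-fold diluted from DMSO, then incubated 16 h at 37C.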

[3] = biological target: Cellular tumor antigen p53 (Homo sapiens) (UniProt P04637); assay: TOX21_p53_BLA_p3_ratio: Tox21 HCT-116 p53 Agonism Beta-lactamase Assay, Ratio, Phase 3 (AID 2283596)
Procedure, shortened: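 HCT116 p53-bla cells (4000/well) given compound in DMSO (217-fold dilution) after 5 h, incubated 16 h at 37C. CCF4-AM substrate 2 h at room temperature; 460/530 nm emission ratio, gain fitted against DMSO.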

[4] = TOX21_p53_BLA_p4_viability: Viability Assessment in the Tox21 HCT-116 p53 Agonism Beta-lactamase Assay, Phase 4 (AID 2283597);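 also: hits lower the luminescence signal meaning cytotoxicity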
Procedure, shortened: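 Luminescent ATP readout (CellTiter-Glo, 30 min, room temperature) in the same wells as the p53 bla ratio. HCT116 cells were treated for 16 h at 37C with DMSO-dissolved compounds.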

[5] = biological target: Cellular tumor antigen p53 (Homo sapiens) (UniProt P04637); assay: TOX21_p53_BLA_p5_ratio: Tox21 HCT-116 p53 Agonism Beta-lactamase Assay, Ratio, Phase 5 (AID 2283599)
Procedure, shortened: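 Beta-lactamase reporter ratio (blue 460 nm over green 530 nm, 405 nm excitation) after 2 h CCF4-AM loading, in HCT-116 cells exposed 16 h at 37 C to compounds pinned at 217-fold dilution. Increases relative to DMSO baseline scored.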

[6] = TOX21_p53_BLA_p5_viability: Viability Assessment in the Tox21 HCT-116 p53 Agonism Beta-lactamase Assay, Phase 5 (AID 2283600)
Procedure, shortened: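 Seeded cells (4000/well) settle 5 h before compound addition. Plates then incubate 16 h at 37C, receive FRET substrate for 2 h, and finally CellTiter-Glo, with luminescence measured after a 30 min room-temperature incubation.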

[7] = biological target: Cellular tumor antigen p53 (Homo sapiens) (UniProt P04637); assay: TOX21_p53_BLA_p4_ratio: Tox21 HCT-116 p53 Agonism Beta-lactamase Assay, Ratio, Phase 4 (AID 2283601)
Procedure, shortened: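 Signal is the blue/green (460nm/530nm) ratio of cleaved versus uncleaved CCF4-AM substrate, read after 2 h substrate loading. Cells were HCT116 carrying the p53-responsive beta-lactamase reporter, dosed 16 h at 37C, 5% CO2; CellTiter-Glo measured in parallel.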

Measured: AC50

Cellular tumor antigen p53 (Homo sapiens), sequence (P04637 whole entry, looked up): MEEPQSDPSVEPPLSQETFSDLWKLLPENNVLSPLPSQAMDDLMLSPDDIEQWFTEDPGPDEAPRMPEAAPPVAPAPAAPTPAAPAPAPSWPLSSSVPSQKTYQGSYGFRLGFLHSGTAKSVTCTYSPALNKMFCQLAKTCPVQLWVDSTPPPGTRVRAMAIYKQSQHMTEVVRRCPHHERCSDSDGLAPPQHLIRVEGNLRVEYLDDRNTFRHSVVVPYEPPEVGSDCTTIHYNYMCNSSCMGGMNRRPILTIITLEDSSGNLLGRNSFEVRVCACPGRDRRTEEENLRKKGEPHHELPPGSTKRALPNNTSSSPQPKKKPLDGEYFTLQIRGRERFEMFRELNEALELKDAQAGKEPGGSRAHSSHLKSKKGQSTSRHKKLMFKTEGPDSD

O=C=Nc1ccc(Cl)cc1
inactive: all assays above

O=C(NC(=O)c1c(F)cccc1F)Nc1cc(Cl)c(Oc2ncc(C(F)(F)F)cc2Cl)c(Cl)c1
inactive: [2] | [3] | [6]
active: [1] 6.18 µM | [4] 4.06 µM | [5] 13.7 µM | [7] 15.6 µM

Brc1ccc(Br)cc1
inactive: all assays above

Cc1cc(Cl)ccc1OCCCC(=O)O
inactive: all assays above

O=C(Nc1ccc(Br)cc1)c1cc(Br)cc(Br)c1O
inactive: [6] | [7]
active: [1] 1.15 µM and 272 nM and 3.12 µM | [2] 1.12 µM and 641 nM and 1.79 µM | [3] 255 nM and 198 nM and 1.8 µM | [4] 1.33 µM and 417 nM and 2.76 µM | [5] 1.11 µM and 782 nM and 7.78 µM | [6] 9.14 µM | [7] 1.11 µM and 589 nM

CCOC(=O)OC1=C(c2cc(C)ccc2C)C(=O)NC12CCC(OC)CC2 (stereo not drawn)
active: [1] 46.1 µM | [3] 52.6 µM | [5] 26.3 µM | [7] 54.7 µM
inactive: [2] | [4] | [6]

CC(C=O)Cc1ccc2c(c1)OCO2 (stereo not drawn)
inactive: all assays above

CCOc1cc(C=O)ccc1O
inactive: all assays above

COC(=O)c1cc(Oc2ccc(Cl)cc2Cl)ccc1[N+](=O)[O-]
inactive: all assays above

C=CC(=O)[O][Sn]([CH2]CCC)([CH2]CCC)[CH2]CCC
active: [1] 13.5 µM | [2] 1.64 µM | [3] 13.6 µM | [4] 1.56 µM | [5] 13.4 µM | [6] 1.82 µM | [7] 13.4 µM

Cc1cc(-c2cc(C)c(N)c(C)c2)cc(C)c1N
inactive: all assays above

O=C1C[C@@H]2OCC=C3CN4CC[C@]56c7ccccc7N1[C@H]5[C@H]2[C@H]3C[C@H]46
inactive: all assays above

O=c1[nH]c2ccccc2n1C1CCN(CCCC(c2ccc(F)cc2)c2ccc(F)cc2)CC1
active: [1] 39.4 µM | [2] 67.5 µM and 35.3 µM | [3] 83.6 µM and 43.4 µM | [4] 14.6 µM and 11.3 µM | [5] 84.6 µM and 43.2 µM | [6] 75.5 µM and 31.9 µM | [7] 19.8 µM
inactive: [1] | [7]

O=[N+]([O-])c1ccc(Cl)c([N+](=O)[O-])c1
active: [1] 75.5 µM | [2] 86.3 µM and 41.1 µM | [4] 71.9 µM and 42.9 µM | [5] 32.3 µM and 74.9 µM | [6] 44 µM and 44.4 µM | [7] 22.7 µM
inactive: [1] | [3] | [7]

CC(C)[C@H](C(=O)OC(C#N)c1cccc(Oc2ccccc2)c1)c1ccc(OC(F)F)cc1 (stereo partly drawn)
inactive: all assays above

Cc1cccc(C)c1NC(=O)CN1CCCC1=O
inactive: all assays above

CC(O)(CS(=O)(=O)c1ccc(F)cc1)C(=O)Nc1ccc(C#N)c(C(F)(F)F)c1 (stereo not drawn)
inactive: all assays above

C#C[C@]1(O)CC[C@H]2[C@@H]3CCC4=CC(=O)CC[C@]4(C)[C@H]3CC[C@@]21C
inactive: all assays above

CC(C)CC(C)(c1ccc(O)cc1)c1ccc(O)cc1
active: [1] 41.7 µM and 71.7 µM | [2] 57.9 µM and 73.5 µM | [3] 45.2 µM and 86.9 µM | [4] 18.6 µM and 46.2 µM | [5] 84.6 µM and 86.8 µM | [6] 71.2 µM and 81.4 µM | [7] 40.9 µM and 55 µM

CC(C)[C@@H](Nc1ccc(C(F)(F)F)cc1Cl)C(=O)OC(C#N)c1cccc(Oc2ccccc2)c1 (stereo partly drawn)
not listed: [7]
inactive: all other assays above

Nc1ccc(-c2ccccc2)cc1
inactive: all assays above

CC(C)(C)c1cc([N+](=O)[O-])cc(C(C)(C)C)c1O
inactive: [2] | [5] | [6]
active: [1] 3.81 µM | [3] 4.47 µM | [4] 46.1 µM | [7] 46.1 µM

CC1(C)[C@H](/C=C2\CCSC2=O)[C@@H]1C(=O)OCc1coc(Cc2ccccc2)c1
active: [7] 69.3 µM
inactive: all other assays above

CCC[CH2][Sn]([Cl])([Cl])[CH2]CCC
active: [1] 1.59 µM and 14.3 µM | [2] 2.47 µM and 1.79 µM | [3] 19.6 µM and 20.1 µM | [4] 2.06 µM and 3.45 µM | [5] 15 µM and 20.4 µM | [6] 2.75 µM and 2.86 µM | [7] 3.21 µM and 13.9 µM

C=CC(=O)OCC(COC(=O)C=C)(COC(=O)C=C)COC(=O)C=C
active: [2] 57.9 µM | [4] 13.3 µM | [6] 21.3 µM | [7] 46.1 µM
inactive: [1] | [3] | [5]

CN(C)c1ccc(N=O)cc1
active: [1] 75.7 µM | [2] 88.2 µM and 80.8 µM | [4] 70.4 µM and 69.5 µM | [5] 83.8 µM and 86.6 µM | [6] 74.2 µM and 79.4 µM | [7] 86.9 µM
inactive: [1] | [3] | [7]

CCNc1nc(NCC)nc(SC)n1
not listed: [7]
inactive: all other assays above

C[CH2][Hg][S]c1ccccc1C(=O)O
active: [1] 2.74 µM | [2] 46.1 µM and 6.74 µM | [3] 221 nM and 970 nM | [4] 41.7 µM and 5.78 µM | [5] 350 nM and 3 µM | [6] 46.1 µM and 7.05 µM | [7] 46.1 µM and 34.6 µM
inactive: [1]

N#CS
inactive: all assays above

O=S1OC[C@@H]2[C@H](CO1)[C@]1(Cl)C(Cl)=C(Cl)[C@@]2(Cl)C1(Cl)Cl (stereo partly drawn)
active: [2] 84.1 µM | [4] 83.6 µM
inactive: all other assays above

[F][Sn]([c]1ccccc1)([c]1ccccc1)[c]1ccccc1
active: [1] 10.1 µM | [2] 13.3 µM | [3] 13.5 µM | [4] 3.96 µM | [5] 18.3 µM | [6] 13.2 µM | [7] 12 µM

O=[N+]([O-])c1c2ccccc2cc2ccccc12
inactive: all assays above

O=[N+]([O-])c1ccc(Nc2ccccc2)cc1
active: [1] 72.5 µM | [2] 61 µM | [3] 42.4 µM and 90.9 µM | [4] 82.4 µM | [5] 52.5 µM and 84.9 µM | [6] 66.3 µM | [7] 43.1 µM
inactive: [1] | [2] | [4] | [6] | [7]

O=c1oc2ccccc2c(O)c1C(CC(O)c1ccc(-c2ccc(Br)cc2)cc1)c1ccccc1 (stereo not drawn)
inactive: [1] | [2] | [4] | [6] | [7]
active: [2] 15.2 µM | [3] 43.4 µM and 22.3 µM | [4] 10.4 µM | [5] 27.2 µM and 14.3 µM | [6] 19.3 µM | [7] 20.4 µM

c1ccc2c(c1)Oc1ccccc1O2
active: [3] 86.4 µM
inactive: [1] | [2] | [3] | [4] | [5] | [6]

CCOP(=O)(OCC)OC(=CCl)c1ccc(Cl)cc1Cl
inactive: all assays above

Nc1cccnc1
inactive: all assays above

C=C(C)C(=O)OCC(CC)CCCC (stereo not drawn)
inactive: all assays above

O=C(O)CC(O)(CC(=O)O)C(=O)O
inactive: all assays above

O=C(CCl)Nc1ccccc1
not listed: [6]
inactive: all other assays above

CCN(CC)C(=O)C(Cl)=C(C)OP(=O)(OC)OC
inactive: all assays above

CCCCCCCCCCCCN(C)C
not listed: [5] | [7]
inactive: all other assays above

CCOC(=O)CC(=O)CCl
inactive: [1] | [2] | [5] | [7]
active: [3] 77.9 µM

O=[N+]([O-])c1cccc2ccccc12
not listed: [6]
inactive: all other assays above

CCC[N+](CCC)(CCC)CCC
inactive: [1] | [2] | [3] | [5]

Nc1ccc(Br)cc1
inactive: all assays above

CCCCCCCCCCCCCl
not listed: [5]
inactive: all other assays above

CN(N=O)C(N)=O
not listed: [4] | [6]
inactive: all other assays above

Cc1cc(C(F)(C(F)(F)F)C(F)(F)F)ccc1NC(=O)c1cccc(I)c1C(=O)NC(C)(C)CS(C)(=O)=O
active: [7] 56.9 µM
inactive: all other assays above

CCOP(=S)(OCC)OP(=S)(OCC)OCC
not listed: [6]
inactive: all other assays above

Reference: PubChem BioAssay (EPA / NIEHS)
